Assay results: PubChem BioAssay (NCATS)
Records with an inconclusive call do not appear. Active and inactive are the calls of the source. Calls come from the whole dose curve; as a rule, active = well fitted inhibition curve with a large enough effect; inconclusive = small, poorly fitted or top-dose-only effect; inactive = flat fitted curve, though single readings scatter.

molecular target: Calcium and integrin-binding protein 1 (Homo sapiens) (UniProt Q99828); assay: Primary qHTS for Identification of Calcium Integrin Binding Protein 1 (CIB1) Competitor (AID 1508620); settings: CIB1-GST / FITC-alphaIIb peptide fluorescence polarization; series mostly up to 114 µM; activity change, negative = inhibition: at the top concentration;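 note: GST tagged CIB1 binding a fluorescein labelled alphaIIb integrin peptide tracer; top concentration of the series differs between compounds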
Text: Assay Provider: Ulhas P. Naik, PhD Sidney Kimmel Medical College Thomas Jefferson University, Philadelphia, PA Primary function of platelets is to maintain hemostasis. At the site of vascular injury, platelets adhere to adhesive proteins such as collagen and von Willebrand factor. Adherent platelets are activated and generate soluble platelet agonists such as thrombin, ADP and thromboxane A2. Following exposure of circulating platelets to these agonists, results in platelet shape change, granule secretion and activation of platelet integrin alphaIIb-beta3. Ligand binding to activated integrin alphaIIb-beta3 triggers outside-in signaling, leading to platelet aggregation, stabilization of platelet plug, and clot retraction. Upon atherosclerotic plaque rupture also causes platelet plug formation, which underlies a number of cardiovascular diseases such as myocardial infraction and stroke. A number of anti-platelet drugs such as aspirin, clopidogrel, prasugrel, vorapaxar, and eptifibatide are currently available to prevent the thrombotic complications. However, these anti-platelet agents have several limitations including inherent variability in individual responses, developing resistance, and serious bleeding side effects. For these reasons they are not suitable for long-term protection. Based on the experiences with current anti-platelet drugs, it appears that the most useful therapeutic approach is to intersect the secondary responses such as integrin outside-in signaling or recruitment of platelets by TxA2 and secreted ADP. Compounds, which can largely preserve the primary hemostatic function of platelets but inhibit secondary response will be most desired therapeutic agents for treatment of cardiovascular disease. CIB1 is a calcium integrin binding protein, which specifically interact with the alphaIIb subunit of integrin alphaIIb-beta3. Binding of CIB1 to alphaIIb regulates the outside-in signaling in platelets, which is needed for thrombus stabilization and thrombus growth. […] Therefore, we propose that discovery of a small molecule that can prevent the association of CIB1 and alphaIIb-beta3 will be a potential anti-platelet agent that can block the thrombus formation without undue effect on hemostasis. Reference: [1] Naik MU, Nigam A, Manrai P, et al. CIB1 deficiency results in impaired thrombosis: the potential role of CIB1 in outside-in signaling through integrin alpha IIb beta 3. J Thromb Haemost.
PROTOCOL TABLES SEQUENCE No. (1, 2, 3, etc.); […] (e.g., Cells, Incubation, Reagent, etc.); VALUE and DESCRIPTION. 1; Reagent; 3 uL; Protein or buffer (4/3x) 2; Compound; 46 nL; Control inhibitor / compound library 3; Time; 15 min; Room temperature incubation 4; Reagent; 1 uL; Fluorescent labeled peptide (4x) 5; Time; 1000 rpm; Centrifuge 6; Time; 15 min; Room temperature incubation 7; Detection; Ex 480/ Em 540; ViewLux Fluorescence Read NOTES (numbers refer to sequence above) 1; Protein Mixture: C1B1-GST (final concentrations of 1 uM). […] 3; Room temperature incubation. 4; Fluorescent Labeled Peptide: FITC-aIIb (final concentration of 100 nM). Sequence of alphaIIb peptide: Acetyl-[…]-FITC (purity is 95.83%). 5; Centrifuge 1000 rpm (164 g) for 15 seconds. 6; Room temperature incubation. 7; ViewLux Fluorescent Polization Read: excitation = 480(20) / emission = 540(25) S and P; FITC Dichroic mirror.
% is set by controls: 0 for no effect and ±100 for the full control effect.

Calcium and integrin-binding protein 1 (Homo sapiens), sequence (Q99828 whole entry, looked up): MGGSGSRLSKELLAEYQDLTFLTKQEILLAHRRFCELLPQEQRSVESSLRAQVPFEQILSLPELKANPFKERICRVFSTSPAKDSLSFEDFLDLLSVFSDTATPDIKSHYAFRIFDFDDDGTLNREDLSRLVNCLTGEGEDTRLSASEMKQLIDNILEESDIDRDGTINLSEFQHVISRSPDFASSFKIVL

| SMILES | activity change, negative = inhibition |
| --- | --- |
| CC1=CCC2C(C)(C)CCC[C@]2(C)[C@@]12CC[C@](C)(CC(=O)O)O2 (stereo not given in full) | 0.256% [at 57.7 µM] (inactive) |
| CCCCNc1ncc2c(-c3ccc(F)cc3)nn(CC3CCC(N)CC3)c2n1 (stereo not given) | -5.27% [at 57.7 µM] (inactive) |
| CC(Nc1ncnc2nc[nH]c12)c1cc2cccc(Cl)c2c(=O)n1-c1ccccc1 (stereo not given) | 2.89% (inactive) |
| C[S+](CC[C@H](N)C(=O)[O-])C[C@H]1O[C@@H](n2cnc3c(N)ncnc32)[C@H](O)[C@@H]1O (stereo not given in full) | 0.492% (inactive) |
| CC(=O)C=C=C1C(C)(C)CC(O[C@@H]2O[C@H](CO)[C@@H](O)[C@H](O)[C@H]2O)CC1(C)O (stereo not given in full) | 3.62% [at 57.7 µM] (inactive) |
| CCN1CCN(Cc2ccc(NC(=O)c3ccc(C)c(NC(=O)c4cncc(-c5cccs5)c4)c3)cc2C(F)(F)F)CC1 | 1.42% (inactive) |
| CC(=O)O[C@@H]1[C@H](O[C@@H]2O[C@@H](CO)[C@H](O)[C@H]2O)[C@@H](O[C@@H]2O[C@@H](C)[C@H](O[C@@H]3OC[C@@H](O)[C@H](O)[C@H]3O)[C@@H](O)[C@H]2O)[C@H](OC(=O)[C@]23CCC(C)(C)C[C@H]2C2=CCC4[C@@]5(C)CC[C@H](O[C@@H]6O[C@H](C(=O)O)[C@@H](O)[C@H](O)[C@H]6O[C@@H]6O[C@H](CO)[C@H](O)[C@H](O)[C@H]6O)[C@@](C)(C=O)C5CC[C@@]4(C)[C@]2(C)CC3)O[C@@H]1C (stereo not given in full) | -9.52% [at 12.4 µM] (inactive) |
| CC/C=C\C/C=C\C/C=C\CCCCCCCC(=O)OCC(O)COC1OC(CO)C(O)C(O)C1O (stereo not given) | 3.91% [at 57.7 µM] (inactive) |
| CCNC(=O)Nc1ncc(-c2cc(-c3c(C)cc(OC)cc3C)nc(-c3cnccn3)n2)s1 | -2.78% (inactive) |
| COc1cc2c(cc1O)[C@H](c1ccc(O[C@@H]3O[C@H](CO)[C@@H](O)[C@H](O)[C@H]3O)c(OC)c1)[C@@H](CO)[C@](O)(CO)C2 | 2.67% [at 57.7 µM] (inactive) |
| O=C(O)C1CN(Cc2ccc(-c3nc4cc(Cc5ccccc5F)ccc4s3)c(F)c2)C1 | 2.04% [at 30.2 µM] (inactive) |
| OC[C@H]1O[C@@H](OC[C@H]2O[C@@H](OC/C=C/c3ccccc3)[C@H](O)[C@@H](O)[C@@H]2O)[C@@H](O)[C@@H]1O | 0.368% [at 57.7 µM] (inactive) |
| C=C(C(=O)O)C1CCC2(C)CCCC(C)(O)C2C1 (stereo not given) | 3.2% (inactive) |
| C=C1C(OC2OCC(O)C(O)C2O)CC2C(C)(C)C(O)CCC2(C)C1CC/C(C)=C\CO (stereo not given) | 1.93% [at 57.7 µM] (inactive) |
| COc1cc(/C=C/C=O)cc(OC)c1O[C@@H]1O[C@H](CO)[C@@H](O)[C@H](O)[C@H]1O | -1.46% [at 57.7 µM] (inactive) |
| COCC1OC(OC(C)(C)C2CCC3(C)C=C(C4CCC5C4(C)CC(O)C4OC(C(C)(C)OC6OC(CO)C(O)C(O)C6NC(C)=O)CCC45C)CCC3O2)C(NC(C)=O)C(O)C1O (stereo not given) | 1.3% [at 30.2 µM] (inactive) |
| CC1(C)C[C@H](O)C[C@@]2(C)OC(=O)C=C12 | -0.151% [at 228 µM] (inactive) |
| CC(=O)O[C@H]1C[C@@]2(C)[C@@H](CC[C@H]3[C@@]4(C)C=CC(=O)[C@@H](C)[C@@H]4[C@H](O)C(=O)[C@@]32C)/C1=C(/CCC=C(C)C)C(=O)O | 2.46% [at 57.7 µM] (inactive) |
| CC(C)CCC1(O)C(=O)C(C)(C)C(O[C@@H]2O[C@H](CO)[C@@H](O)[C@H](O)[C@H]2O)C(C)(C)C1O (stereo not given in full) | 2.59% [at 57.7 µM] (inactive) |
| CN(C)CCn1cc(S(=O)(=O)c2cccc(F)c2)c2cccnc21 | 1.67% (inactive) |

| SMILES | activity change, negative = inhibition |
| --- | --- |
| CC[C@H]1OC(=O)[C@H](C)[C@@H](O[C@H]2C[C@@](C)(OC)[C@@H](O)[C@H](C)O2)[C@H](C)[C@@H](O[C@@H]2O[C@H](C)C[C@H](N(C)C)[C@H]2O)[C@](C)(O)C[C@@H](C)C(=O)[C@H](C)[C@H]2OC(=O)O[C@@]21C | 4.73% (inactive) |
| C[C@H](C(=O)NC1CCCC1)N(C(=O)Cn1nnc(-c2ccc3c(c2)OCO3)n1)C1CCCCC1 | -1% (inactive) |
| O=C1NC(=O)C(c2cn3c4c(cccc24)CCC3)C1c1c[nH]c2ccccc12 (stereo not given) | -1.84% (inactive) |
| O=C(CO)[C@@H](O)[C@H](O[C@@H]1O[C@H](CO)[C@H](O)[C@H](O)[C@H]1O)[C@H](O)CO | 2.6% (inactive) |
| COC(=O)Cc1cc2c(c([N+](=O)[O-])c1)N(C(=O)CC[C@H](N)C(=O)O)CC2 | -3.22% (inactive) |
| Cn1ncnc1COc1nn2c(-c3cc(F)ccc3F)nnc2cc1C(C)(C)C | -2.94% (inactive) |
| CC1=C(C)C(=O)OC(C(C)C2CCC3C4C5OC5C5(O)CC(OC6OC(CO)C(OC7OC(C)C(O)C(O)C7O)C(O)C6O)CC(O)C5(C)C4CCC23C)C1 (stereo not given) | 2.73% [at 30.2 µM] (inactive) |
| CC1OC(OC2C(O)C(OC3CCC4(C)C(CCC5(C)C4CC=C4C6CC(C)(COC7OC(CO)C(O)C(O)C7O)CC(O)C6(C)CCC45C)C3(C)C)OC(C(=O)O)C2O)C(O)C(O)C1OC1OCC(O)C(O)C1O (stereo not given) | 0.165% [at 30.2 µM] (inactive) |
| CCOC(=O)CCN(C(=O)c1ccc2c(c1)nc(CNc1ccc(C(=N)N)cc1)n2C)c1ccccn1 | 6% (inactive) |
| C=C(CCC1=C(C)[C@H]2[C@H](CC3[C@@H]4CC=C5C[C@@H](O)C[C@@H](O)[C@]5(C)C4[C@H](O)C[C@@]32C)O1)CO[C@@H]1O[C@H](CO)[C@@H](O)[C@H](O)[C@H]1O (stereo not given in full) | -1.41% [at 30.2 µM] (inactive) |
| CC(C)NCC(C(=O)N1CCN(c2ncnc3c2C(C)CC3O)CC1)c1ccc(Cl)cc1 (stereo not given) | 2.2% (inactive) |
| CC(C)=CCC/C(C)=C/CC/C(C)=C/COC1OC(COC2OCC(OC3OCC(O)C(O)C3O)C(O)C2O)C(O)C(OC2OC(C)C(OC3OC(C)C(OC4OCC(OC5OC(C)C(O)C(O)C5O)C(O)C4O)C(O)C3O)C(O)C2O)C1O (stereo not given) | 4.51% [at 12.4 µM] (inactive) |
| Cc1ccc(F)cc1C(=O)Nc1ccc(C(=O)N2Cc3cccn3Cc3ccccc32)c(Cl)c1 | 1.73% (inactive) |
| CC[C@]12C=CCN3CC[C@@]4(c5cc([C@@]6(C(=O)OC)C[C@H]7C[C@@H](C(C)(F)F)CN(Cc8c6[nH]c6ccccc86)C7)c(OC)cc5N(C)[C@H]4[C@@](O)(C(=O)OC)[C@@H]1OC(C)=O)[C@@H]32 | 0.761% [at 30.2 µM] (inactive) |
| Cc1ccccc1NC(=O)Nc1ccc(CC(=O)N(C)[C@@H](CC(C)C)C(=O)NCC[C@H](NC(=O)[C@@H]2CCCN2S(=O)(=O)c2cc(Cl)cc(Cl)c2)C(=O)O)cc1 | -16% [at 57.7 µM] (inactive) |
| CC1=C2C[C@H]3O[C@@]3(C)CCC3O[C@@]3(C)C[C@@]2(O)OC1=O (stereo not given in full) | 3.52% (inactive) |
| CO[C@H]1C[C@@H]2CC[C@@H](C)[C@@](O)(O2)C(=O)C(=O)N2CCCC[C@H]2C(=O)O[C@H]([C@H](C)C[C@@H]2CC[C@@H](OP(C)(C)=O)[C@H](OC)C2)CC(=O)[C@H](C)/C=C(\C)[C@@H](O)[C@@H](OC)C(=O)[C@H](C)C[C@H](C)/C=C/C=C/C=C/1C | -0.895% [at 57.7 µM] (inactive) |
| CC1(O)CCCC2(C)C1CCC13CC(CO)C(CCC12)C3 (stereo not given) | 1.03% (inactive) |
| CC(=O)OC[C@]12[C@H](OC(C)=O)C(=O)[C@@H]3[C@@H](OC(C)=O)[C@@]14O[C@@]3(C)COC(=O)c1cccnc1[C@@H](C)[C@H](C)C(=O)O[C@@H]([C@H](O)[C@@H]2OC(C)=O)[C@]4(C)O | -0.118% [at 30.2 µM] (inactive) |
| CC(C)c1cc2c(c(O)c1O)[C@@]13CCCC(C)(C)[C@@H]1[C@H](OC3=O)C2=O | -13.8% [at 57.7 µM] (inactive) |
